Laboratory results published in PubChem BioAssay AID652071 (NMMLSC, 2013).

test: yeast cytosolic pH changes via V-ATPase – S. cerevisiae, pHLuorin, powder set 4, dose response (AID 652071); settings: S. cerevisiae pHLuorin cytosolic pH fluorescence; series mostly up to 100 µM; response change, sign ambiguous: at the top concentration; call rule not given here

Response change, sign ambiguous, inactive:
Cc1cncc(C(=O)Nc2ccccc2N2CCCCC2)n1 -56.8%
COCc1cccc(C(=O)Nc2ccccc2N2CCN(C)CC2)c1 6.5%
CS(=O)(=O)c1cccc(C(=O)Nc2ccccc2N2CCOCC2)c1 17.9%
CN1CCN(c2ccccc2NC(=O)c2cccc(C(=O)N(C)C)c2)CC1 5.41%
CN1CCN(c2ccccc2NC(=O)c2cccc(C(F)(F)F)n2)CC1 8.13%
CN1CCN(c2ccccc2NC(=O)c2cncc(N)n2)CC1 -3.21%
O=C(Nc1ccccc1N1CCCCC1)c1cccc(C(F)(F)F)n1 -18.9%
CC(=O)N1CCN(c2ccccc2NC(=O)c2cccc(C#N)c2)CC1 -35.1%
CN(C)Cc1cccc(C(=O)Nc2ccccc2N2CCCCC2)c1 -22.9%
COCc1ccc(C(=O)Nc2ccccc2N2CCN(C(C)=O)CC2)o1 -4.67%
CC(C)(C)c1ccc(C(=O)Nc2ccccc2N2CCCCC2)o1 -24.8%
CC(=O)N1CCN(c2ccccc2NC(=O)c2cccc(C)n2)CC1 -39.5%
NC(=O)c1cccc(C(=O)Nc2ccccc2N2CCCCC2)c1 -6.71%
CN1CCN(c2ccccc2NC(=O)c2cccc(C#N)c2)CC1 3.79%
CN1CCN(c2ccccc2NC(=O)c2cncc(Cl)n2)CC1 -1.67%
O=C(Nc1ccccc1N1CCCCC1)c1cccc(Cl)n1 -40.8%
Cc1ccnc(C(=O)Nc2ccccc2N2CCCCC2)c1 -34.3%
O=C(Nc1ccccc1N1CCCCC1)c1occc1-c1ccccc1 -82.7%
CN(C)Cc1cccc(C(=O)Nc2ccccc2N2CCN(C)CC2)c1 3.21%
O=C(Nc1ccccc1N1CCOCC1)c1occc1-c1ccccc1 -14.3%
